Our source for the binding signal values is PMC3795721, “Screening for Protein-DNA Interactions by Automatable DNA-Protein Interaction ELISA”.

Chain of AT4G31550 (Q9SV15 228-325): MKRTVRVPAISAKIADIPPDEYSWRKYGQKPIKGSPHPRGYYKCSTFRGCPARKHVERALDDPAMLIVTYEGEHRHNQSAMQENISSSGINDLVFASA

The test addresses AT4G31550 (Arabidopsis thaliana, UniProt Q9SV15 228-325). Briefly: DPI-ELISA; DPI-ELISA, streptavidin 384-well plate, 1-2 pmol biotinylated dsDNA per well, crude native E. coli extract, anti-His detection; buffer as in Brand et al. [46],; high values mean tight binding. Particulars: tags: C-terminal His (pET-DEST42); label: 5' biotin on forward strand; dsDNA, one strand shown.
Sequence AAAAAAGGCCGTTGGACCTCGGTCTAAAAA displayed a binding signal of 0.66 ± 0.0707 absorbance.

Consider AAAAAAGTTATTATACCTGATCTCGCAAAA, for which the binding signal is 1 ± 0.778 absorbance.

With AAAAAACGGTAAGTCGACAAAA, the binding signal stood at 0.545 ± 0.0354 absorbance.

Consider AAAAAAACGATACGGTATCTAGAAAA, for which the binding signal came out at 0.525 ± 0.0495 absorbance.

The sequence AAAAAATTCGGGACTAGTAGTGGTGAAAAA showed a binding signal of 0.605 ± 0.0778 absorbance.

The sequence AAAAAACTACTACCTTTGCCTAAGCGAAAA displayed a binding signal of 0.685 ± 0.0919 absorbance.

With AAAAAATCAACCATTATGGTATTACTAAAA, the binding signal was found to be 0.79 ± 0.212 absorbance.

As to AAAAAATGGAAGGAGAGGGATGAAATAAAA, the binding signal was determined as 0.57 ± 0.156 absorbance.

As to AAAAAATTACTCCTAGCCCTCATTCAAAAA, the binding signal was determined as 1.36 ± 0.976 absorbance.

For AAAAAATGGCTCGGGTTCCAAGGTTGAAAA, the binding signal was determined as 0.645 ± 0.0919 absorbance.

Sequence AAAAAAATCACGGTTCGACCTCCAGCAAAA had a binding signal of 0.7 ± 0.127 absorbance.

As to AAAAAAGGCCTTCGCTCGTGTTTACGAAAA, the binding signal came to 0.4 ± 0.0424 absorbance.

For AAAAAACGGGATTCGAAACTTTTTGTAAAA, the binding signal is 0.54 ± 0.099 absorbance.

In the case of AAAAAACCACCCAGTCTGTTTCTACTAAAA, the binding signal was 0.54 ± 0.141 absorbance.

For AAAAAAGTTCGTGCTTAACCCAGTTTAAAA, the binding signal stood at 0.69 ± 0.099 absorbance.

The sequence AAAAAACTCTTAAGGAAAGTTCCGACAAAA showed a binding signal of 0.645 ± 0.12 absorbance.

AAAAAAATGATTTGCAGATCTCCGAGAAAA gave a binding signal of 0.935 ± 0.488 absorbance.

AAAAAATCATTTTATTTTGCCTTTCTAAAA: the binding signal turned out to be 0.56 ± 0.127 absorbance.

With AAAAAATGAGAGAATTTCCGGTTCAGAAAA, the binding signal worked out at 0.575 ± 0.0495 absorbance.

Sequence AAAAAAGGTCTGGACGATCACCGGGAAAAA yielded a binding signal of 0.565 ± 0.12 absorbance.

Turning to AAAAAACTCGCGCTTGCATCTGTGCGAAAA, the binding signal is 0.555 ± 0.0636 absorbance.

AAAAAACTACAACCTGCGCGGTGGTCAAAA registered a binding signal of 0.775 ± 0.0636 absorbance.

AAAAAATAATTACAAGTCGGCTCCACAAAA: the binding signal amounted to 0.69 ± 0.0707 absorbance.

AAAAAATCCGTTCCCATTTGTCCGTCAAAA gave a binding signal of 0.58 ± 0.0849 absorbance.

With AAAAAAACCGATTACCATTTTTACTGAAAA, the binding signal is 0.695 ± 0.148 absorbance.

Sequence AAAAAAGCTTCGCGCCAGCGGGAAAA returned a binding signal of 0.695 ± 0.0636 absorbance.

AAAAAATTCGTATCTGTACCCTATGCAAAA returned a binding signal of 0.79 ± 0.283 absorbance.

The sequence AAAAAATTCTAGCTTTTAACTTTAGCAAAA had a binding signal of 0.6 ± 0.141 absorbance.

Consider AAAAAAACTCTAGGTCAATATTATTCAAAA, for which the binding signal came out at 3.11 ± 0.636 absorbance.

In turn, AAAAAACTGGATGCGCTCACCAGTTAAAAA gave a binding signal of 0.52 ± 0.099 absorbance.

In turn, AAAAAATGTTGTTGCTGTTGGTCCTAAAAA yielded a binding signal of 0.695 ± 0.0778 absorbance.

For AAAAAACTGCTAATCGGTGACCCGATAAAA, the binding signal was 0.745 ± 0.00707 absorbance.

In the case of AAAAAATCTTACCCCTCCGCTTCTATAAAA, the binding signal stood at 0.72 ± 0.255 absorbance.

AAAAAAGGGTTTAGATGTCCTTCAAAAAAA returned a binding signal of 0.59 ± 0.099 absorbance.

In turn, AAAAAAGTTGCCGACGATTGCGGGTTAAAA yielded a binding signal of 0.735 ± 0.163 absorbance.

In the case of AAAAAACTACCTCTACTCTAGCCTTAAAAA, the binding signal turned out to be 0.515 ± 0.0495 absorbance.

As to AAAAAACCTCTTGTCTCTGCTCTCCCAAAA, the binding signal worked out at 0.575 ± 0.106 absorbance.
